# High-throughput results deposited in PubChem by National Center for Advancing Translational Sciences (NCATS).
# Rows were chosen to be rich in hits. Some 1.6% of all compounds tested hit in one or more screens of this group.
# GFP derepression: epigenetic modulators derepressing GFP locus in mouse cells | mouse C127i GFP locus derepression, cytometry, 30 h | Potency, µM (highest dose often 46.1 µM), for inactives: at the top dose GFP derepression (activation) | 68,000 compounds, 0.09% hits; note: % of control where 0% means no effect
#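 Read-out is the number of GFP-positive cells, scored as fluorescent objects 20 to 120 um wide, reflecting derepression of a silenced CMV-GFP reporter in murine C127i cells after 30 h compound exposure at 37 C.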
# Peg3 imprint: genomic imprint erasure induction | Potency, µM (highest dose often 60.7 µM), for inactives: at the highest dose activity change, positive = activation, actives largely listed as activators | AID 1948 | mouse ES Peg3-LacZ reporter, beta-gal luminescence, 40 h | 110,000 compounds, 0.02% hits; note: potency is the fitted concentration of half-maximal effect
#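 Readout: BetaGlo luminescence (5 min, room temp) for LacZ from the normally silent maternal Peg3 allele in female Peg3LacZ-Neo ES cells. Cells 300/well, 40 h, 37C, 5% CO2. Data normalized per plate to negative controls.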
# p53ts 39C kill: kills p53ts cells at the nonpermissive temperature. 130,000 compounds, 1.5% hits. Potency, µM (highest dose often 46.1 µM), inactives show top-dose activity change, negative = cell killing, most hits filed as cytotoxic. H1299-p53A138V viability at 39C, ATP luminescence, 24 h; note: potency is the fitted concentration of half-maximal effect; % is set by controls: 0 for no effect and ±100 for the full control effect; nearly all actives have a fitted effect of over 55% in size
# HBB splicing: modulators of hemoglobin beta chain splicing; HBB splicing reporter cell assay, activation; EGFP reporter with mutant IVS2-654 intron; response scale: normalised to 500 nM splice-correcting PNA; Potency, µM (titrated, usually from 46.1 µM), inactives show at the top dose activation, most hits filed as activators; 65,000 compounds, 0.06% hits; AID 925; note: potency is the fitted concentration of half-maximal effect; 0% is about no effect
#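 HeLa cells stably expressing EGFP interrupted by mutant beta-globin intron 2 (IVS2-654), 500/well in 2% FCS. Treated with compound for 2 days at 37C. Splicing correction scored as total well GFP intensity (488 nm excitation, 500-520 nm emission); 500 nM antisense PNA served as control.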
# UbGFP stabilizer: ubiquitin-GFP accumulation via proteasome inhibition | AID 526 | Ubiquitin-GFP reporter cells, proteasome inhibition, GFP fluorescence; response scale: untreated = 0%, 10 µM MG-132 = 100% | 67,000 tested, under 10 active | Potency, µM (doses to about 45.9 µM), for the others: top-dose activation (GFP accumulation), hits mostly activators; active = well fitted activation curve with a large enough effect, not every such curve was filed as active; inconclusive = small, poorly fitted or top-dose-only effect, or another doubt; inactive = no such curve, though single readings can be large or run the other way; note: potency is the fitted concentration of half-maximal effect
#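 Reporter cells (U2OS, ubiquitin-G76V-GFP fusion) are plated overnight, then treated 4 hr at 37 °C with compound titrations from 46 uM down to 2.9 nM. Activity is scaled against untreated cells and 10 uM MG-132.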
# p53ts 32C kill: p53ts cell cytotoxicity, permissive temperature | H1299-p53A138V at 32C, ATP luminescence viability, 24 h | Potency, µM (series often up to 46.1 µM), inactives show at the highest dose activity change, negative = cytotoxicity, hits mostly cytotoxic | 130,000 compounds, 0.93% hits;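 note: potency is the fitted concentration of half-maximal effect; 0% = DMSO and -100% = full killing by reference compound; nearly all actives have a fitted effect of over 55% in size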
#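 Viability by ATPlite luminescence after 24 h compound treatment (up to 46 uM) at the permissive 32C. Cells are H1299 carrying p53 A138V. Scale runs from DMSO basal to 100 uM tamoxifen as full kill; AC50 from Hill fits.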
# The depositor's hits bear a star; ? = inconclusive; . = not tested or not shown; [ ] = another dose, or the depositor's remark. Unless noted, calls come from the whole dose curve; as a rule, active = well fitted curve in the direction sought with a large enough effect; inconclusive = small, poorly fitted or top-dose-only effect, or another doubt; inactive = no such curve, though single readings can be large; an effect the other way counts as inactive or inconclusive.
SMILES,GFP derepression,Peg3 imprint,p53ts 39C kill,HBB splicing,UbGFP stabilizer,p53ts 32C kill
Cc1ccc2nc(-c3ccccc3)cn2c1,0%,-93%,0.63µM*,0%[57.5 µM],1%,0.5µM*
Cc1nnc(N2CCN(C(=O)Nc3cc(F)ccc3F)CC2)c2nn(-c3ccc(Cl)cc3)c(C)c12,.,-10%[10.9 µM],13µM*,.,.,?
COc1ccc(Nc2cc(C(=O)NCCCN(C)C3CCCCC3)c3ccccc3n2)c(OC)c1,.,-7%[10.9 µM],?,.,.,-6%
Cc1cc(Cl)ccc1NC(=O)c1cc2ccccn2n1,.,-17%[10.9 µM],5µM*,.,.,10µM*
COc1ccc2oc(=O)cc(CN3CCN(c4ccccc4F)CC3)c2c1,.,-12%[10.9 µM],-21%,.,.,-15%
O=C(Nc1ccc(-c2nc3ccccc3[nH]2)cc1)C1CCCO1 (stereo unspecified),-4%,-89%,4µM*,0%,3%,2.5µM*
CCOc1ccc(-c2cc(C(=O)N3CCN(c4cccc(C)c4)C(C)C3)c3ccccc3n2)cc1 (stereo unspecified),.,-2%[10.9 µM],?,.,.,?
CCOC(=O)c1cnc2ccc(C(=O)OC)cc2c1Nc1ccc(N2CCOCC2)cc1,.,-17%[10.9 µM],13µM*,.,.,?
CCc1ccccc1NC(=O)Cn1c(=O)n(CCc2ccccc2)c(=O)c2sc3ccccc3c21,.,-12%[10.9 µM],10µM*,.,.,-12%
Cc1cccc(-c2nc(Cn3c(SCc4cccc(C(F)(F)F)c4)nc4ccncc43)c(C)o2)c1,.,6%[10.9 µM],10µM*,.,.,-7%
Cc1ccc(C(=O)Oc2c(S(=O)(=O)c3ccccc3)c(C)nn2-c2ccccc2)cc1,.,-3%[10.9 µM],-4%,.,.,10%
CN(C)C(=O)c1ccc(-c2nc(-n3ccnc3)c3ccccc3n2)cc1,0%[9.22 µM],-64%,10µM*,-1%,4%,7.9µM*
CCCS(=O)(=O)c1ncc(Cl)c(C(=O)N(Cc2ccccc2)Cc2ccco2)n1,.,-38%[10.9 µM],3.2µM*,.,.,?
Cc1cccc(NC(=O)N2CCC(CN3CCOCC3)CC2)c1C,.,.,.,.,.,-10%
COc1cccc(NC(=O)Cn2nc(-c3ccncc3)ccc2=O)c1,.,-4%[10.9 µM],-13%,.,.,-5%
O=c1c2ccccc2cnn1-c1nc2ccccc2s1,3%,-24%,1µM*,1%[0.369 µM],.,0.79µM*
COc1ccc(-n2ncc3c(NC4CCCC4)ncnc32)cc1,.,-16%[10.9 µM],2µM*,.,.,5µM*
CCOC(=O)c1[nH]c(C)c(CCC(=O)Nc2cccc(C(F)(F)F)c2)c1C,.,6%[10.9 µM],8%,.,.,-5%
O=C(Nc1nc2c(F)cccc2s1)c1ccc2c(c1)OCCO2,.,-30%[10.9 µM],5µM*,.,.,10µM*
Cc1ccc(C(=O)Nc2ccc3c(c2)OCO3)o1,2%,-85%,?,1%[9.22 µM],-8%,10µM*
COCCn1c(-c2ccc(Cl)cc2)cnc1SCC(=O)NCc1cccs1,-1%,-12%,25µM*,.,8%,?
Clc1ccccc1-c1ccc2ncnc(N3CCNCC3)c2c1,-3%[9.22 µM],10µM*,5%,1%,-5%,28%
Cc1ccccc1-c1nc2cc(N)ccc2o1,1%,-57%,?,0%[57.5 µM],4%,?
COc1ccc(NS(=O)(=O)c2ccc(-c3cnc(C4CC4)o3)cc2)cc1Cl,.,-24%[10.9 µM],1%,.,.,22%
COc1ccc(C)cc1Nc1nc(N)c2cc(OC)c(OC)cc2n1,.,8%[10.9 µM],20µM*,.,.,20µM*
SMILES,GFP derepression,Peg3 imprint,p53ts 39C kill,HBB splicing,UbGFP stabilizer,p53ts 32C kill
COc1cc(Cl)c(C)cc1NC(=O)CC1Oc2ccccc2NC1=O (stereo unspecified),.,-7%[10.9 µM],?,.,.,-4%
Cc1c(Cl)cccc1NC(=O)C1CCN(c2nc3ccccc3[nH]2)CC1,.,7%[10.9 µM],-11%,.,.,-4%
O=C(NCCc1nc2ccccc2n1CCCOc1ccc(Cl)cc1)C1CCCCC1,.,-5%[10.9 µM],16µM*,.,.,?
Cc1cccc(-c2nc(CN3CCCC(C(=O)NCCc4ccc(Cl)cc4)C3)c(C)o2)c1 (stereo unspecified),.,-13%[10.9 µM],13µM*,.,.,?
O=C(NCc1ccc(Cl)cc1)C1CCN(S(=O)(=O)c2ccc3c(c2)CCCN3C(=O)C2CCC2)CC1,.,-16%[10.9 µM],-8%,.,.,5%
O=C(CCCn1c(=O)c2sccc2n(Cc2cccc(Cl)c2)c1=O)NCc1ccc2c(c1)OCO2,.,-4%[10.9 µM],-15%,.,.,-16%
CCCCC(=O)Nc1ccc2nc(SCC(=O)N3CCCC3)sc2c1,.,-9%[10.9 µM],-18%,.,.,-11%
Cc1ccccc1C(=O)Nc1ccc2c(c1)OCO2,0%,.,13µM*,.,4%,10µM*
O=c1cc(-c2ccccc2O)oc2cc(O)ccc12,.,.,?,.,.,-28%
Cc1ccccc1NC(=O)c1cnc2ccccn2c1=O,.,.,16µM*,.,.,10µM*
COc1ccc(CNc2ncnc3c2cnn3-c2ccc(Cl)cc2)cc1,.,21%[10.9 µM],7%,.,.,5%
CCN(CC)c1ccc2cc(C(N)=O)c(=O)oc2c1,.,.,-6%,.,.,-10%
CCOC(=O)C1CCN(C(=O)Cn2nc(CC)n3c(cc4sccc43)c2=O)CC1,.,-13%[10.9 µM],12%,.,.,8%
Cc1ccc2nc(COc3cccc(NC(=O)COc4ccccc4F)c3)cc(=O)n2c1,.,11%[10.9 µM],-15%,.,.,-8%
CC1OC(OC2CCC3(C)C(CCC4C3CC(O)C3(C)C(C5=CC(=O)OC5)CCC43O)C2)CC(O)C1OC1CC(O)C(OC2CC(O)C(OC3OC(CO)C(O)C(O)C3O)C(C)O2)C(C)O1 (stereo unspecified),.,7%,.,.,.,.
Cc1ccc(OCCSc2nc(-c3ccccc3C)nc3cc(=O)[nH]n23)cc1Cl,.,23%[10.9 µM],25µM*,.,.,8%
Cc1ccc(-c2nc3n(n2)Cc2ccccc2-3)cc1,.,.,6.3µM*,.,.,8.9µM*
O=c1cc(-c2ccccc2)nc2nc(CCc3ccccc3)[nH]n12,2%,-9%,8%,0%,3%,13%
N[C@@H](CNO)C(=O)O,7%[9.22 µM],-6%[10.9 µM],9%[9.22 µM],4%[9.22 µM],-11%[9.17 µM],-2%[9.22 µM]
COC(=O)C1C(=O)c2c([nH]c(C(=O)OCC3CCCO3)c2C)CC1C (stereo unspecified),-3%,-18%,?,-1%,8%,13µM*
O=C(Nc1ccc(NC(=O)c2ccco2)nc1)c1cccnc1,-1%,-47%,13µM*,.,3%,10µM*
CCN1CCN(c2cc(C)c3cc(NC(=O)/C=C/c4ccc(C)cc4)ccc3n2)CC1,.,-6%[10.9 µM],3.2µM*,.,.,?
COC(=O)c1ccc(CSc2nnc(N)s2)cc1,1%,-32%,-12%,0%,2%,-8%
